Bioassay records (PubChem BioAssay)
Shown are actives, neighbours in structure and some others; about 11% of the full set was active somewhere.
NIH3T3 tox = NIH 3T3 cell cytotoxicity | NIH 3T3 viability, CellTiter-Glo ATP luminescence, 48-72 h | Potency, µM (doses to about 96.7 µM), for the others: top-dose activity change, negative = cytotoxicity, most hits filed as inhibitors | actives 4.3% (n = 94,000) | AID 1345082; also: nearly all actives have a fitted effect of over 55% in size
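Luminescent ATP readout (CellTiter-Glo, 10 min RT) after 48 or 72 hr compound exposure of NIH 3T3 cells seeded at 400 cells/well in 1536-well format; quantitative HTS.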
NPR1 antag = blocks ANP-stimulated signaling of human Npr1 receptor; Potency, µM (highest dose often 46.3 µM), for the others: at the highest dose activity change, negative = inhibition, hits mostly inhibitors; P16066; actives 1.6% (n = 76,000); HEK293 hNpr1 GloSensor cGMP, ANP-stimulated luminescence; AID 1347048; calls by dose curve; also: nearly all actives have a fitted effect of over 60% in size
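HEK293 cells stably expressing human Npr1 and cGMP GloSensor pGS-40F, loaded 2 h with 2% GloSensor reagent, given compound 30 min at room temperature. Luminescence read before and 20 min after 0.1 nM hNppA.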
HEK293 tox = HEK 293 cell cytotoxicity; HEK 293 viability, ATP luminescence (CellTiter-Glo), 48-72 h; Potency, µM (top dose mostly 115 µM), for inactives: at the highest dose activity change, negative = cytotoxicity, actives largely listed as inhibitors; actives 6.6% (n = 94,000); also: nearly all actives have a fitted effect of over 60% in size
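250 HEK 293 cells/well; compound by pintool; incubated 48 or 72 hr at 37 degree Celsius; CellTiter-Glo added, 10 min RT, luminescence imaged.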
Luciferase inh = Photinus pyralis luciferase inhibition | Potency, µM (doses to about 115 µM), actives largely listed as inhibitors | actives 2.5% (n = 76,000) | purified P. pyralis luciferase, luminescence, biochemical; also: nearly all actives have a fitted effect of over 65% in size
Target sequence (P08659 whole entry, looked up): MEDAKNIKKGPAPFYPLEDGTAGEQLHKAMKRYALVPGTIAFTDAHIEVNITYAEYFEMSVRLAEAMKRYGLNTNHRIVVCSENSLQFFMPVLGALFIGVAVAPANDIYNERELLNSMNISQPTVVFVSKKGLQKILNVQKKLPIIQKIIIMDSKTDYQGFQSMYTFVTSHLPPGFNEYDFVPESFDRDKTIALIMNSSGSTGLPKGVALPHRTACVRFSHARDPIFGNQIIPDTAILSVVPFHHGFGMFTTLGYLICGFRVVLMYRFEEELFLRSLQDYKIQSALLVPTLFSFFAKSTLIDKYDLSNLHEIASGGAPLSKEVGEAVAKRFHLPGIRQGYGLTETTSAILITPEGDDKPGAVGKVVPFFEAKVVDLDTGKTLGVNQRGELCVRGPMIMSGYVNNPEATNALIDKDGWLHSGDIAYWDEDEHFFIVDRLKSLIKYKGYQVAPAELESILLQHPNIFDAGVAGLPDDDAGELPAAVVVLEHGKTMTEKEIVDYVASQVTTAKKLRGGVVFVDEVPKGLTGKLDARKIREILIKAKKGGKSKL
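Luminescence read by CCD imager after adding enzyme (10nM final) to wells holding compound, titrated in qHTS. Substrates 10uM each D-luciferin and ATP; buffer 50mM Tris acetate pH 7.5, 10mM Mg acetate, Tween-20, BSA.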
* = called active by the depositor; i = inactive; ? = inconclusive; . = not tested or not shown; [ ] = remark or other dose. Unless noted, calls follow the shape of the dose curve; as a rule, active = well fitted curve in the direction sought with a large enough effect; inconclusive = small, poorly fitted or top-dose-only effect, or another doubt; inactive = no such curve, though single readings can be large; an effect the other way counts as inactive or inconclusive. % is scaled to controls: 0 for no effect and ±100 for the full control effect; potency is read from the fitted curve at half-maximal effect.

SMILES | NIH3T3 tox | NPR1 antag | HEK293 tox | Luciferase inh
CC1(CCCCc2ccccc2)COc2ccc(C(=O)NCCN3CCOCC3)cc2N1 (centres undefined) | 79µM* | -2%[70.6 µM] | 89µM* | i
COc1ccc(-c2cc3nc4c(c(=O)n3[nH]2)CCN(C(=O)COc2ccccc2C)C4)cc1 | -19% | -10% | -24% | 14µM*
O=C(c1ccc(F)c(Cl)c1)N1CCC2(CC1)CN(c1ccccc1)C2=O | 40µM* | -1% | 89µM* | i
CCS(=O)(=O)Nc1ccc(-c2nc(C3CCOC3)no2)cc1 (centres undefined) | -17% | 2% | -13% | i
CCn1c(=O)c2ccnn2c2ccc(C(=O)Nc3ccc(C)c(F)c3)cc21 | -6% | 4% | 45µM* | i
Cc1noc(C)c1-c1cc2c(cc(C)n2C)c(N2CCN(c3ccccn3)CC2)n1 | 45µM* | 3%[70.6 µM] | 63µM* | i
COC(=O)c1ccc2c(c1)nc1n2[C@@H](CNC(=O)c2ccc(Cl)cc2)COC1 | ? | -3%[70.6 µM] | ? | i
O=C1CC(c2ccccc2)N(Cc2ccncc2)CCCN(C(=O)C2CCC2)CCN1 (centres undefined) | -10% | 0% | 4% | i
O=C(C[C@@H]1CCNC[C@@H]1Cc1cc(COc2ccccc2)on1)N1CCN(c2ccc(F)cc2)CC1 | 25µM* | -16% | 22µM* | i
COc1ccc(C2Cn3nnc(C(=O)NCc4cc(OC)ccc4OC)c3CO2)cc1 (centres undefined) | -21% | -1% | ? | i
O=C(NCCc1ccc(Cl)cc1)c1nc2sccn2c1-c1ccncc1 | -27% | . | ? | .
COc1ccccc1CNC(=O)c1cc2cn(C(C)C)cc2s1 | -25% | ? | ? | i
CN1CCC(Cn2ccc3c(N4CCOCC4)nc(-c4cccc(N5CCOCC5)c4)cc32)CC1 | 32µM* | -1% | ? | i
COCCN1CCCCCC(O)c2cc(C(=O)Nc3cc(C)ccc3OC)ccc21 (centres undefined) | ? | -2% | 45µM* | ?
COCC(=O)NC1CCN(C(=O)c2ccc(-c3cncnc3)cc2)CC1 | -5% | . | -1% | .
COCCNC(=O)c1nc(-c2ccccc2)c2ccccn12 | ? | 7%[70.6 µM] | 100µM* | i
Cc1nn(-c2ccccc2)c2c1C(C)N(C1CCN(C(=O)c3ccc(F)cc3)C1)C2=O (centres undefined) | ? | . | 45µM* | .
OCC1(CN2CCCC2)CCN(Cc2ccc3ccccc3c2)CC1 | 40µM* | 3% | 40µM* | i
CN1c2ncccc2CN(Cc2ccccc2O)CC[C@H]1CO | -10%[138 µM] | 0%[70.6 µM] | 1%[172 µM] | i
Cn1cc(CN2CCOC[C@H]2c2ncc(C(C)(C)C)[nH]2)c2ccccc21 | ? | 2%[70.6 µM] | 63µM* | i
COc1ccccc1-c1cccc(C(=O)N2CCC[C@H]2C(=O)NCc2cccc(F)c2)c1 | -18% | . | ? | .
O=c1n(CCn2cccc2)nc(C2CCCNC2)n1-c1ccccc1 (centres undefined) | i | 5% | -8% | i
COc1cccc(-c2cccc(CN3CCCC(C)(NC(C)=O)C3)c2)c1 (centres undefined) | ? | 0%[70.6 µM] | ? | ?
COc1cc(NC(=O)c2cc3n(n2)CC(c2ccc(Cl)cc2)OC3)cc(OC)c1OC (centres undefined) | ? | -22% | 45µM* | i
CC(C)C(=O)N1CCc2c(n(Cc3ccccc3)n(-c3ccccc3)c2=O)C1 | 22µM* | -3%[70.6 µM] | 4%[172 µM] | i
SMILES | NIH3T3 tox | NPR1 antag | HEK293 tox | Luciferase inh
O=C1NC(=NC2CCCCC2)C2(CCCN(Cc3ccccc3)C2)N1c1cc(F)cc(F)c1 (centres undefined) | 35µM* | . | ? | .
COc1ccc(-c2cc(N3CCCN(C(=O)c4ccc(C)c(C)c4)CC3)n[nH]2)cc1 | ? | 0% | 45µM* | i
COc1ccc(CN2CCOc3ccc(C(=O)NCc4ccccc4F)cc3C2)cc1OC | -16% | -20% | ? | i
COc1ccc(N2C(=O)CSC23CCN(C(=O)Nc2ccc([N+](=O)[O-])cc2)CC3)cc1 | ? | -4% | 25µM* | i
Cc1cc(Cl)ccc1OCCN1CCN(CC2(O)CCCNC2)CC1 (centres undefined) | 22µM* | 6% | 13µM* | i
O=C(Nc1ccc(F)cc1)C1CCCN(Cc2cccc(-c3cccs3)c2)C1 (centres undefined) | ? | . | 40µM* | .
COCCCNC(=O)C1CCCN(c2nccc(Nc3ccccc3OC)n2)C1 (centres undefined) | -37% | . | -15% | .
CS(=O)(=O)N1CCC2(CC1)CC(=O)N(CCCc1ccccc1)C2 | 5% | 6% | i | i
O=C(C1CCCCN1Cc1ccc(-c2ccsc2)cc1)N1CCCC1 (centres undefined) | -33% | . | ? | .
Cc1ccc(-c2cc(N3CCCN(C(=O)Cc4ccsc4)CC3)n[nH]2)cc1C | ? | -5% | ? | ?
COc1ccc(Cl)cc1C(=O)N1CCCN(c2cc(-c3ccc(C)c(C)c3)[nH]n2)CC1 | 40µM* | -20% | ? | i
COc1ccc(CC(=O)NC2CCN(C(=O)c3ccc(-c4ccccc4OC)cc3)CC2)cc1 | 40µM* | . | ? | .
O=C1c2cnc(-c3cc(F)cc(F)c3)nc2OCCN1Cc1ccc(F)cc1F | -22%[138 µM] | -19%[70.6 µM] | ? | i
N#Cc1ccc(C(=O)N2CCC3(CC2)NC(=O)N(Cc2ccc(Cl)cc2)C3=O)cc1 | 16µM* | ? | ? | i
CN(C)Cc1cccc(-c2cc3c(ccn3Cc3cccnc3)c(C3=CCOCC3)n2)c1 | ? | 0%[70.6 µM] | 35µM* | i
COc1cccc(-c2cc3c(ccn3Cc3cccnc3)c(C3=CCOCC3)n2)c1OC | 71µM* | 0%[70.6 µM] | 100µM* | i
COc1cccc(-c2ccc(C(=O)O)cc2)c1 | -13%[174 µM] | . | -10%[230 µM] | .
COc1ccc(-c2noc([C@@H]3C[C@H](NS(=O)(=O)c4ccccc4)CN3C)n2)cc1 | ? | -26%[70.6 µM] | 89µM* | i
COc1ccc(-c2ccc(C(=O)NCCCc3ccccc3)cc2)nn1 | ? | . | -23%[172 µM] | .
COc1ccc(C(=O)N2CC(Oc3ccccc3-c3nc(-c4ccccc4)no3)C2)cc1 | 32µM* | -17% | 28µM* | ?
O=C(c1ccc(-c2ccc(N3CCCCC3)nc2)cc1)N1CCCC1 | 40µM* | ? | ? | 28µM*
O=c1c2nc(-c3ccc(F)cc3)ccc2ncn1Cc1ccccn1 | ? | 9%[70.6 µM] | -16%[172 µM] | i
Cc1nc2c(c(-c3ccc(O)cc3)n1)CN(Cc1ccc(C(F)(F)F)cc1)CC2 | -31% | -1% | ? | i
COc1ccccc1CN1CC[C@@H](CO)N(C)c2nc(C)ccc2C1 | ? | -12%[70.6 µM] | ? | i
Cc1cc(C)n(CC(=O)N2CC(N(C)Cc3cccnc3)C2)n1 | i | 1% | 9% | 35µM*
COc1cccc(CC(=O)Nc2ccc3c(c2)CN(Cc2ccccc2F)C(=O)C(C)O3)c1 (centres undefined) | ? | ? | ? | i
